# Measured values from PubChem BioAssay (NCI).
# The panel holds about 83,000 compounds, 20% with a hit somewhere; the sample as a whole holds those more often.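 Cells were grown in 96-well plates and exposed to the test compound at a single concentration for 48 hours; results are reported as percent growth, with values below 10 considered active.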 Unmarked numbers belong to inactive results. The source made the active and inactive calls.
# Tested on: T-47D breast
# Assay: NCI-60 one-dose screen, 48 h (100 = growth as untreated, 0 = no growth, -100 = all killed)
# Conditions: 10 µM unless noted
# Method: Growth inhibition of the T-47D human tumor cell line is measured as a screen for anti-cancer activity. Cells are grown in 96 well plates and exposed to the test compound for 48 hours. Compounds are tested at a single concentration, which is 10^-5 M for most compounds. The reported endpoint is percent growth (GI% or GIPRCNT), where numbers from 0 - 100% represent growth inhibition, and numbers from -100% - 0 represent cell death. For example, a value of 40 represents 60% growth inhibition. A value of 0 means no net growth occurred over the course of the experiment. A value of -40 indicates 40% of cells at the beginning of the experiment died by the end of the experiment. A value of -100 means all cells are dead at the end of the experiment.
# NCI-60 Human Tumor Cell Lines Screen was performed using the standard one-dose NCI protocol, which is described in more detail at https://dtp.cancer.gov/discovery_development/nci-60/default.htm.
# Compounds with GIPRCNT values below 10 were considered active. Activity score was based on GIPRCNT using the following formula: […]
# Score is 0 for GIPRCNT values of 100 or above, 50 for GIPRCNT values of 0, and 100 for GIPRCNT values of -100.
row,SMILES,growth
1,Clc1ccc(CSc2nnc(-c3ccc(Cl)cc3)n2-c2ccccc2)cc1,80.9%
2,COc1ccc2c(c1)c(/C=N/Nc1ccnc3cc(Cl)ccc13)cn2C,-64.1% (active)
3,COc1ccc(-c2cc(-c3ccc(N4CCOCC4)cc3)n3c(n2)nc2ccccc23)cc1OC,81%
4,COC(=O)c1cccc(NC2=C(Cl)C(=O)c3nc(C)ccc3C2=O)c1,-28.1% (active)
5,Cc1ccc(/C(N)=N/C(N)=N/c2nc3ccccc3s2)cc1,80.9%
6,Cc1ccc2c(n1)C(=O)C(Cl)=C(Nc1cccc(C)c1C)C2=O,-56.7% (active)
7,CC(=O)Nc1cc(N2CCOCC2)c2nc(NC(=O)c3[nH]c(C)c(Cl)c3Cl)sc2c1,46.9%
8,COc1ccc(N2CCN(C3=C(Cl)C(=O)c4ncccc4C3=O)CC2)cc1,-53.3% (active)
9,O=C(NCCNc1cc(-c2cn(-c3ccccc3)nc2-c2cccc(O)c2)ccn1)Nc1cc(C(F)(F)F)cc(C(F)(F)F)c1,90.5%
10,O=S1SC(c2ccccc2)=NN1c1cc(F)cc(F)c1 (stereo not given),1.86% (active)
11,CC(=O)Nc1nc(C)c(-c2csc(Nc3ccccc3)n2)s1,7.07% (active)
12,CCN(CC)c1ccc(/C=N/NC(=O)c2ccc(NS(C)(=O)=O)cc2)c(O)c1,26.3%
13,COc1ccc(OC)c(CCn2cncc2-c2c[nH]c3ccc(Cl)cc23)c1,20.1%
14,CCCCCCCCCCCC(=O)NC(C)(C)C(=O)N1CCCC1C(=O)NC(C)(C)C(=O)NC(C)(C)C(=O)N1CCCC1C(=O)NC(C)(C)C(=O)NC(C)(C)C(=O)N1CCCC1C(=O)NC(C)C(=O)NCCC(=O)NC(C)C(=O)NC(C)(C)C(=O)NC(C)(C)C(=O)NC(C)(C)C(=O)NCCC(=O)NC(C)(C)C(=O)NC(C)(C)C(=O)NC(C)(C)C(=O)NC(C)C(=O)NCCC(=O)O (stereo not given),-64.3% (active)
15,Cc1[nH]c(C(=O)Nc2ccc(C(=O)NCC3CCNCC3)cc2OC(C)C)c(Cl)c1Cl,77.6%
16,Cc1nc(N)sc1-c1csc(Nc2ccc(C(F)(F)F)cc2)n1,-0.894% (active)
17,CN1CCN(c2ccc(Nc3nc(NCCCNS(=O)(=O)c4ccc(C(F)(F)F)cc4)c4sccc4n3)cc2)CC1,-29% (active)
18,Cn1cc(-c2nnc(N)nc2-c2c[nH]c3ccc(Br)cc23)c2cc(Br)ccc21,88%
19,COc1ccccc1Cn1cc(C#N)c(N)c1C(=O)c1ccc(Br)cc1,74.1%
20,CCOC(=O)c1ccccc1NC1=C(Cl)C(=O)c2nc(C)ccc2C1=O,92.8%

row,SMILES,growth
1,Cc1cc(C)cc(NC2=C(Cl)C(=O)c3nc(C)ccc3C2=O)c1,-20% (active)
2,N#CC1=C2NCCCNc3oc(nc3C#N)Cc3ccccc3CC(=N1)O2,92.6%
3,COc1ccc(-c2c3c(cn2Cc2cccc(OC)c2)-c2oncc2CCC3)cc1,75.7%
4,CC1=C(C)C(=O)C(Nc2cccc(C(=O)OC(C)(C)C)c2)=C(Cl)C1=O,4.99% (active)
5,O=C(Nc1cc(C(F)(F)F)cc(C(F)(F)F)c1)Nc1ccc2oc(=O)ccc2c1,4.8% (active)
6,COc1cc(C(=O)c2cc(C(C)=O)c3cccc(C)n23)cc(OC)c1OC,20.3%
7,CCOC(=O)c1cccc(NC2=C(Cl)C(=O)C(C)=C(C)C2=O)c1,-37.5% (active)
8,O=C(CCl)Nc1ccc(NC(=O)c2cc(Cl)ccc2O)c(Cl)c1,81.3%
9,Cc1[nH]c(C(=O)Nc2ccccc2OCc2cccc(C(=O)NCCN)c2)cc1Cl,87.1%
10,CCNC(=O)Oc1ccc(/C(=C(/C)c2ccc(OC)cc2)c2ccc(OCCN3CCCCCC3)cc2)cc1,26.6%
11,COc1ccc2c(c1)c(-c1nc(N)nnc1-c1c[nH]c3ccccc13)cn2C,41.2%
12,Brc1ccc(-c2cc(-c3ccc4c(c3)OC=CO4)n[nH]2)s1,48.5%
13,Clc1ccc2[nH]cc(-c3nn4cc(-c5cccnc5)nc4s3)c2c1,71.5%
14,Cc1ccc2c(n1)C(=O)C(Cl)=C(Nc1ccc(C(C)C)cc1)C2=O,-47% (active)
15,Cc1csc(/N=C(N)/N=C(\N)c2cccc(C#N)c2)n1,79.7%
16,CCNC(=O)Oc1ccc(/C(=C(/C)c2ccc(Cl)cc2)c2ccc(OCCN3CCCCCC3)cc2)cc1,10.8%
17,COc1ccc(C(C)=C(c2ccc(OCCN(C)C)cc2)c2ccc(OCCN(C)C)cc2)cc1,-60.6% (active)
18,C[C@H](Nc1ncnc2ccc(-c3cnc(Cl)c(NS(C)(=O)=O)c3)cc12)c1ccccc1,-53.2% (active)
19,CCN(CC)c1ccc(/C=N/NC(=O)c2ccc(S(N)(=O)=O)cc2)c(O)c1,30.4%
20,O=C1[C@@H]2Cc3c([nH]c4ccccc34)[C@@H](c3ccc(Cl)cc3)N2C(=O)CN1C1CCN(Cc2c(F)cccc2F)CC1,56.8%
